The first assay concerns the target PLA2R1. Briefly: pooled miR-30 sensor sort-seq; sequence = guide strand. As to conditions: shRNA.
Sequence TTATCTGTGGTGAACAGTCCAA displayed a sensor-assay potency score (higher = more potent) of -0.19.
Same read-out and setting: next, TAAAAGATTAGAACCTTCCTTT: 0.786.
In turn, TTGAGCATTCAACCAAACCATC gave a sensor-assay potency score (higher = more potent) of -1.81.
TATCACAACCTACTTCTGCAGA returned a sensor-assay potency score (higher = more potent) of -0.52.

The next assay addresses PLAA. The assay is described as above. The settings on record: shRNA.
Sequence TTATTTGAGAATCAACACCTAA showed a sensor-assay potency score (higher = more potent) of -0.576.
The same measure, in the same setting: next, TAAATCTACAGCATTCACTTAC: -0.27; TTAACTTCTTCTCTTCAGGTGC: 0.5; TAGGTCTTGTACTACTTCCAAG: -1.39.
On the same count and under the same terms, next, TAACACTCCACTGATAGGCTTC: 0.424; TTTTAGATGCAGCTGATCGGTA: -0.655.
On the same count and under the same terms, next, TATTGTGGTCATTTCCACCGGT: 0.536; TTAGTGACAAACATTGGGCTTT: 0.657; TATACTTCAAGACACTCGCCAG: -0.398.
TAGACTGAGCTGGAAGTCGGAT registered a sensor-assay potency score (higher = more potent) of -0.595.
TTTAACAGTCTTGTCTGCTGAT had a sensor-assay potency score (higher = more potent) of 0.5.
Take TAATTAGTGACAAACATTGGGC: the sensor-assay potency score (higher = more potent) is -0.357.

Another assay deals with PLB1. Described as above. As to conditions: shRNA.
In the case of TAGTGGACCAGATCATTGCAGA, the sensor-assay potency score (higher = more potent) was -0.927.
On the same count and under the same terms, next, TACTGTGTGGTGACATCGGGGA: 0.115; TATTGTTCCAGAGAGCACTGGC: 0.63.
Same read-out and setting: next, TTGTTGGAGGTAGTCTTGCGGC: -0.878.
As for TACAGATTCGAATCTGTGCAGT, the sensor-assay potency score (higher = more potent) was -0.43.
Same read-out and setting: as for ATACTGTGTGGTGACATCGGGG, the figure is -1.03.
Same read-out and setting: next, TAAGGTGGTCACATTCTCCAGG: 0.024; TTATCTTCCAGTCTTCCTGAAA: -0.752; TATTATCTTCCAGTCTTCCTGA: 0.718.
The same measure, in the same setting: as for TCTATGATCATCTTTCATCTTC, the figure is 0.303; as for TTGATCTTGTTTTCAAACTTAT, -0.907; as for TTGAAAGTCAAGTTGCAGGTTC, 0.551.

Another assay addresses PLCB3. The description is as above. As to conditions: shRNA.
Take TTGCGCAGGAAGGTGTTCCGGG: the sensor-assay potency score (higher = more potent) was -0.298.
The same measure, in the same setting: next, TACTTTTCGATGAGCAGCCGGG: -0.993.
Same read-out and setting: as for TATTCCACAAACTCCATGGGGC, the figure is -0.0487.
Same read-out and setting: as for TTGTCTGCTGAGAACATCTTCA, the figure is -0.392; as for TTGAATAGCTCCTCAGACCAGA, -0.311.
As for TTCGTTGAGTCTCGGGTCGCGT, the sensor-assay potency score (higher = more potent) is -0.421.
The same measure, in the same setting: as for TTCGATGTAGTTGACAAGCGTG, the figure is -0.63; as for ATGAAGTTCAAGAACACTGTGT, 0.354.
Consider AAGAACACTGTGTTCACCGGGT, for which the sensor-assay potency score (higher = more potent) turned out to be 0.656.
The sequence TTTGATGAACTTACTCCCGCGC showed a sensor-assay potency score (higher = more potent) of 0.0652.
Same read-out and setting: as for TTGTATTCCACAAACTCCATGG, the figure is -0.418; as for TAGTTGGAGGAGTCCACGCGGG, -1.09.
Also: reference of the scale not given here.
